PubChem BioAssay (NCATS)
Inconclusive results are not listed. Values without a mark were called inactive. Calls follow the shape of the dose curve; as a rule, active = well fitted cell-killing curve with a large enough effect; inconclusive = small, poorly fitted or top-dose-only effect, or effect the other way; inactive = flat fitted curve, though single readings scatter.

Test system: CASKI
Assay: Primary qHTS to identify gynecologic anti-cancer compounds using libraries of approved drugs and bioactive compounds (AID 1345084); also: nearly all actives have a fitted effect of over 55% in size
Details: Gynecologic cancer cell panel viability, ATPlite luminescence, 48 h; series mostly up to 57.5 µM; activity change, negative = cytotoxicity: at the top concentration
Outline: (§1)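 ATP-based viability (ATPlite), 1,000 cells/well, 16 h pre-incubation, 48 h compound at 37 C, 5% CO2, 15 min RT before read.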
% is scaled to controls: 0 for no effect and ±100 for the full control effect.

Row | SMILES | activity change, negative = cytotoxicity
1 | N#Cc1cccc(C(=O)Nc2cc(-c3ccccc3)nn2-c2ccccc2)c1 | 17.5%
2 | O=C(Nc1ccc(C(F)(F)F)cn1)N1CCN(c2ncccc2C(F)(F)F)CC1 | 0%
3 | O=C(Nc1ccccc1C(=O)NC1CCCCNC1=O)c1cc2ccccc2s1 (stereo not drawn) | 6.18%
4 | CCCCCCOC(=O)/N=C(\N)c1ccc(NCc2nc3cc(C(=O)N(CCC(=O)OCC)c4ccccn4)ccc3n2C)cc1 | 3.15%
5 | CC[C@H]1CN(c2nc(N)c(C(N)=O)nc2Cl)CCN1C1CCN(Cc2ccc(Cl)cc2)CC1 | 21.9%
6 | CC(C)=CCc1cc2c(cc1O)OC[C@H]1c3ccc(O)cc3O[C@@H]21 | -4.36% [at 38.5 µM]
7 | Cc1c(C(=O)NCc2cccnc2)nn(-c2ccc(Cl)cc2Cl)c1-c1ccc(Cl)cc1 | -2.14%
8 | C=C1C(OC2OC(CO)C(O)C(O)C2O)CC2C(C)(C)C(O)CCC2(C)C1CC/C(C)=C\COC(=O)CC(=O)O (stereo not drawn) | -8.61% [at 25.3 µM]
9 | C=CC1(C)CC(O)C(C(=C)C(=O)OC)C(O)C1C(=C)CO (stereo not drawn) | -0.0838%
10 | Cn1cc(-c2ccc(F)c(C(F)(F)F)c2)nc1C1CCN(c2ncnc3[nH]ncc23)CC1 | 0.998% [at 25.3 µM]
11 | Cc1ccccc1CN1CCn2c1nc1c(c2=O)CN(Cc2ccccc2)CC1 | 10.3%
12 | Cc1cc(-c2ncc(-c3cccnc3)cc2/C=C/c2ccccc2)cnc1-c1cccnc1 | 26.7%
13 | Cc1cnn(-c2ccccc2)c1NC(=O)COCc1ccccc1 | 0.186%
14 | OC(CC1c2ccccc2-c2cncn21)C1CCCCC1 (stereo not drawn) | 6.94%
15 | Nc1nc2c(s1)CCN(Cc1ccc(Cl)cc1)CC2 | 0.778%
16 | COc1ccc(CCN(C)CCCOc2nsc(-c3ccccc3)n2)cc1OC | 5.19%
17 | COc1cc(O)cc(OC2OC(CO)C(O)C(O)C2O)c1 (stereo not drawn) | 5.55%
18 | Cc1cc(C)cc(-c2cnc3cc(Cl)c(-c4cccc(O)c4)cc3c2OCCCN)c1 | -1.92%
19 | N[C@@H]1c2cccnc2[C@H](OC(=O)N2CCC(n3c(=O)[nH]c4ncccc43)CC2)CC[C@H]1c1cccc(F)c1F | 13.9%
20 | CNCc1cc(-c2ccccc2F)n(S(=O)(=O)c2cccnc2)c1 | 12.5%

Row | SMILES | activity change, negative = cytotoxicity
21 | COc1c2c(c(C)c3c1C(=O)OC3)O[C@@]1(C)C[C@@H](OC(C)=O)[C@]34O[C@](OC)(CC[C@]3(C)[C@H]1C2)OC4(C)C | -16.9% [at 25.3 µM]
22 | O=C(N[C@H](Cc1cscn1)C(=O)N[C@@H](CC1CCCCC1)[C@@H](O)[C@@H](O)C1CC1)c1nc2ccccc2[nH]1 | -21.4%
23 | O=C(COc1ccc2ccccc2c1Br)Nc1cccnc1 | -11.8%
24 | C=C(CCC1C(C)(O)CCC2C(C)(C)C(O)CCC12C)C(O)CO (stereo not drawn) | -5.71% [at 38.5 µM]
25 | C=CCC1=C[C@]2(OC)[C@H](C)[C@@H](c3ccc4c(c3)OCO4)O[C@]2(OC)CC1=O | -5.63% [at 38.5 µM]
26 | C[C@H]1CC[C@@]2(OC1)O[C@H]1CC3[C@@H]4CC[C@@H]5C[C@@H](O[C@@H]6O[C@H](CO)[C@@H](O[C@@H]7O[C@H](CO[C@@H]8OC[C@@H](O)[C@H](O)[C@H]8O)[C@@H](O[C@@H]8O[C@H](CO)[C@H](O)[C@H](O)[C@H]8O)[C@H](O)[C@H]7O)[C@H](O)[C@H]6O)CC[C@]5(C)C4CC[C@]3(C)[C@H]1[C@@H]2C (stereo partly drawn) | -0.139% [at 11.6 µM]
27 | C[C@@H](NC(=O)C(=O)c1c[nH]c2ccc([N+](=O)[O-])cc12)c1ccccc1 | 7.36%
28 | Cc1[nH]c2ccccc2c1CCNC(=O)c1cccs1 | -7.76%
29 | C#CCCCn1cc(-c2cccc3c2N[C@H](C)CC(=O)N3)cn1 | -4.26%
30 | O=C(NC1CCC1)c1ccc(C#Cc2cccc(F)c2)nc1 | -6.6%
31 | O=C(O)c1cccc(-c2ccc(-c3cn(C(=O)N4CCCCC4Cc4ccccc4)nn3)cc2)c1 (stereo not drawn) | -2.62%
32 | COC1C(OC(=O)/C=C/C=C/C=C/C=C/C(=O)O)CCC2(CO2)C1C1(C)OC1CC=C(C)C (stereo not drawn) | 17.5% [at 25.3 µM]
33 | Cc1cc2c(cc1N1C(=O)c3cccc4c(CCCO)ccc(c34)C1=O)n(C)c(=O)n2C | 1.18% [at 25.3 µM]
34 | O=C(NCC(=O)N1CCCC1)Nc1ccc2cnccc2c1 | -3.53%
35 | CC(C)(C)c1ccc(C(=O)Nc2cn3cc(-n4ccnc4)ccc3n2)cc1 | -5.87%
36 | O=S1(=O)CCN(Cc2cc(NCC3CCOCC3)c3[nH]c(-c4ccccc4)cc3c2)CC1 | -1.99%
37 | NS(=O)(=O)c1ccc(N2N=C(c3ccccc3)CC2c2ccccc2)cc1 (stereo not drawn) | 13.2%
38 | CCc1ccccc1OC[C@@H](O)CN[C@H]1CCCc2ccccc21 | -4.13%
39 | C=C1/C(=C/C=C2\CCC[C@]3(C)[C@@H]([C@H](C)/C=C/[C@H](O)C4CC4)CC[C@@H]23)C[C@@H](O)C[C@@H]1O | 16.9%

Test system: Es-2
Assay: as above
Details: Gynecologic cancer cell panel viability, ATPlite luminescence, 48 h; series mostly up to 57.5 µM; activity change, negative = cytotoxicity: at the top concentration
Outline: as §1

Row | SMILES | activity change, negative = cytotoxicity
40 | N#Cc1cccc(C(=O)Nc2cc(-c3ccccc3)nn2-c2ccccc2)c1 | 10.7%
41 | O=C(Nc1ccc(C(F)(F)F)cn1)N1CCN(c2ncccc2C(F)(F)F)CC1 | -6.71%
42 | O=C(Nc1ccccc1C(=O)NC1CCCCNC1=O)c1cc2ccccc2s1 (stereo not drawn) | 5.14%
43 | CCCCCCOC(=O)/N=C(\N)c1ccc(NCc2nc3cc(C(=O)N(CCC(=O)OCC)c4ccccn4)ccc3n2C)cc1 | 11.6%
44 | CC[C@H]1CN(c2nc(N)c(C(N)=O)nc2Cl)CCN1C1CCN(Cc2ccc(Cl)cc2)CC1 | 5.69%
45 | CC(C)=CCc1cc2c(cc1O)OC[C@H]1c3ccc(O)cc3O[C@@H]21 | 2.59% [at 38.5 µM]
46 | Cc1c(C(=O)NCc2cccnc2)nn(-c2ccc(Cl)cc2Cl)c1-c1ccc(Cl)cc1 | -2.67%
47 | C=C1C(OC2OC(CO)C(O)C(O)C2O)CC2C(C)(C)C(O)CCC2(C)C1CC/C(C)=C\COC(=O)CC(=O)O (stereo not drawn) | -2.33% [at 25.3 µM]
48 | C=CC1(C)CC(O)C(C(=C)C(=O)OC)C(O)C1C(=C)CO (stereo not drawn) | -1.61%
49 | Cn1cc(-c2ccc(F)c(C(F)(F)F)c2)nc1C1CCN(c2ncnc3[nH]ncc23)CC1 | -0.66% [at 25.3 µM]
50 | Cc1ccccc1CN1CCn2c1nc1c(c2=O)CN(Cc2ccccc2)CC1 | 7.01%
51 | Cc1cc(-c2ncc(-c3cccnc3)cc2/C=C/c2ccccc2)cnc1-c1cccnc1 | 7.91%
52 | Cc1cnn(-c2ccccc2)c1NC(=O)COCc1ccccc1 | -0.873%
53 | OC(CC1c2ccccc2-c2cncn21)C1CCCCC1 (stereo not drawn) | -0.708%
54 | Nc1nc2c(s1)CCN(Cc1ccc(Cl)cc1)CC2 | 8.4%
55 | COc1ccc(CCN(C)CCCOc2nsc(-c3ccccc3)n2)cc1OC | -0.064%
56 | COc1cc(O)cc(OC2OC(CO)C(O)C(O)C2O)c1 (stereo not drawn) | -0.283%
57 | Cc1cc(C)cc(-c2cnc3cc(Cl)c(-c4cccc(O)c4)cc3c2OCCCN)c1 | -15.3%
58 | N[C@@H]1c2cccnc2[C@H](OC(=O)N2CCC(n3c(=O)[nH]c4ncccc43)CC2)CC[C@H]1c1cccc(F)c1F | 9.78%
59 | CNCc1cc(-c2ccccc2F)n(S(=O)(=O)c2cccnc2)c1 | -5.64%

Row | SMILES | activity change, negative = cytotoxicity
60 | COc1c2c(c(C)c3c1C(=O)OC3)O[C@@]1(C)C[C@@H](OC(C)=O)[C@]34O[C@](OC)(CC[C@]3(C)[C@H]1C2)OC4(C)C | -6.73% [at 25.3 µM]
61 | O=C(N[C@H](Cc1cscn1)C(=O)N[C@@H](CC1CCCCC1)[C@@H](O)[C@@H](O)C1CC1)c1nc2ccccc2[nH]1 | 14.1%
62 | O=C(COc1ccc2ccccc2c1Br)Nc1cccnc1 | -5.64%
63 | C=C(CCC1C(C)(O)CCC2C(C)(C)C(O)CCC12C)C(O)CO (stereo not drawn) | 7.65% [at 38.5 µM]
64 | C=CCC1=C[C@]2(OC)[C@H](C)[C@@H](c3ccc4c(c3)OCO4)O[C@]2(OC)CC1=O | -3.46% [at 38.5 µM]
65 | C[C@H]1CC[C@@]2(OC1)O[C@H]1CC3[C@@H]4CC[C@@H]5C[C@@H](O[C@@H]6O[C@H](CO)[C@@H](O[C@@H]7O[C@H](CO[C@@H]8OC[C@@H](O)[C@H](O)[C@H]8O)[C@@H](O[C@@H]8O[C@H](CO)[C@H](O)[C@H](O)[C@H]8O)[C@H](O)[C@H]7O)[C@H](O)[C@H]6O)CC[C@]5(C)C4CC[C@]3(C)[C@H]1[C@@H]2C (stereo partly drawn) | -0.634% [at 11.6 µM]
66 | C[C@@H](NC(=O)C(=O)c1c[nH]c2ccc([N+](=O)[O-])cc12)c1ccccc1 | 3.2%
67 | Cc1[nH]c2ccccc2c1CCNC(=O)c1cccs1 | -7.85%
68 | C#CCCCn1cc(-c2cccc3c2N[C@H](C)CC(=O)N3)cn1 | 11.4%
69 | O=C(NC1CCC1)c1ccc(C#Cc2cccc(F)c2)nc1 | 7.8%
70 | O=C(O)c1cccc(-c2ccc(-c3cn(C(=O)N4CCCCC4Cc4ccccc4)nn3)cc2)c1 (stereo not drawn) | 1.05%
71 | COC1C(OC(=O)/C=C/C=C/C=C/C=C/C(=O)O)CCC2(CO2)C1C1(C)OC1CC=C(C)C (stereo not drawn) | 0.376% [at 25.3 µM]
72 | Cc1cc2c(cc1N1C(=O)c3cccc4c(CCCO)ccc(c34)C1=O)n(C)c(=O)n2C | -5.69% [at 25.3 µM]
73 | O=C(NCC(=O)N1CCCC1)Nc1ccc2cnccc2c1 | 9.82%
74 | CC(C)(C)c1ccc(C(=O)Nc2cn3cc(-n4ccnc4)ccc3n2)cc1 | 9.85%
75 | O=S1(=O)CCN(Cc2cc(NCC3CCOCC3)c3[nH]c(-c4ccccc4)cc3c2)CC1 | -2.47%
76 | NS(=O)(=O)c1ccc(N2N=C(c3ccccc3)CC2c2ccccc2)cc1 (stereo not drawn) | -0.722%
77 | CCc1ccccc1OC[C@@H](O)CN[C@H]1CCCc2ccccc21 | -6.59%
78 | C=C1/C(=C/C=C2\CCC[C@]3(C)[C@@H]([C@H](C)/C=C/[C@H](O)C4CC4)CC[C@@H]23)C[C@@H](O)C[C@@H]1O | 1.7%
